Compound activity: PubChem, The Scripps Research Institute Molecular Screening Center
Only some compounds are listed: those with a hit (about 2.9% of all), similar ones and a draw of the others.
PAFAH2 inh = PAFAH2 (human) inhibition. Q99487. recombinant PAFAH2, FP-rhodamine activity probe, fluorescence polarization. inhibition, % at 3.39 µM. 340,000 tested, 0.99% active. AID 492956;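 active = inhibition above the mean over all tested compounds plus 3 SD, cut at about 30% in these data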;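 note: inhibitors block probe labeling of enzyme so polarization drops; 0% = enzyme with DMSO and 100% = wells lacking PAFAH2 protein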
PME-1 primary = PME-1 (human) inhibition; Q9Y570; recombinant PME-1, FP-Rh probe fluorescence polarization; inhibition, % at 5.9 µM; 320,000 tested, 0.53% active; AID 2130;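 active = inhibition above the campaign mean of all compounds plus 3 SD, cut at about 26% in these data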;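 note: competitive labeling of PME-1 active site by serine hydrolase directed probe; 0% = PME-1 with DMSO and 100% = wells lacking PME-1 enzyme; inhibitors block probe labeling so polarization falls and inhibition rises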
Target sequence (Q9Y570 whole entry, looked up): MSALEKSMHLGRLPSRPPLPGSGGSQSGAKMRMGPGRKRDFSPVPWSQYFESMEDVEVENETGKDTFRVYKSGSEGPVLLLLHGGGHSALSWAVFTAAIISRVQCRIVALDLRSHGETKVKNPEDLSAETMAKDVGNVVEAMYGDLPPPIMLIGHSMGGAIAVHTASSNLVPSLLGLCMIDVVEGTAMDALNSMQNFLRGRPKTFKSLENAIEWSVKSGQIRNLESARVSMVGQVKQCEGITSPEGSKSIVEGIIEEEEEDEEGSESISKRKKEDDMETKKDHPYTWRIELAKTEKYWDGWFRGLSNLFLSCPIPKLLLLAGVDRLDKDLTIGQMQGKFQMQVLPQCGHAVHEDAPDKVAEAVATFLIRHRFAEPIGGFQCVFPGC
Fam108B inh = counter-screen for RBBP9 inhibitors: inhibitors of mouse Fam108B. recombinant Fam108B, FP-Rh probe fluorescence polarization. 300,000 tested, 0.33% active. inhibition, % at 9.51 µM;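 active = inhibition above the screen mean inhibition plus 3 SD, computed separately per campaign, cut at about 18% in these data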;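 note: inhibitors lower polarization as less probe binds the enzyme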
pPAFAH inh = pPAFAH (human) enzyme inhibition; 330,000 tested, 1.5% active; inhibition, % at 3.39 µM; recombinant pPAFAH, FP-rhodamine probe fluorescence polarization; AID 463082;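 active = inhibition above the mean inhibition across the screen plus 3 SD, cut at about 25% in these data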;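 note: inhibitors block binding of the rhodamine activity-based probe so polarization drops; 0% = enzyme with DMSO and 100% = wells lacking pPAFAH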
PAFAH1B3 inh = PAFAH1B3 (human) inhibition; AID 492972; inhibition, % at 3.39 µM; 340,000 tested, 0.28% active; recombinant PAFAH1B3, FP-rhodamine probe, fluorescence polarization; Q15102;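 active = inhibition above the screen-wide average of all tested compounds plus 3 SD, cut at about 25% in these data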;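 note: 0% = enzyme with DMSO only and 100% = wells lacking PAFAH1B3 protein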
PAFAH1B2 FP inh = blocks human PAF acetylhydrolase 1b catalytic subunit 2 | recombinant PAFAH1B2, FP-rhodamine activity probe, fluorescence polarization | 340,000 tested, 1.2% active | inhibition, % at 3.39 µM | P68402;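 active = inhibition above the mean of all tested compounds plus 3 SD, cut at about 24% in these data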;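 note: 0% = enzyme with DMSO and 100% = wells lacking PAFAH1B2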
* hit, by the source's call; · = not tested or not shown.

SMILES	PAFAH2 inh	PME-1 primary	Fam108B inh	pPAFAH inh	PAFAH1B3 inh	PAFAH1B2 FP inh
CCCCN1CCNC[C@@H]1Cc1ccccc1	3	-4	-1	-2	7	6
O=C(C=C1SCCS1)/C=C/c1ccco1	8	1	3	25*	8	4
O=C(CCl)N(c1ccccc1)C1CCCCC1	0	-6	-3	0	2	33*
Cc1cc(=O)oc2c3c(cc(OCC(=O)NCc4ccccc4)c12)OC(C)(C)CC3	20	1	-4	33*	15	10
O=C1c2ccccc2-c2onc3c(N4CCN(CCO)CC4)cc(N4CCN(C(=O)c5ccco5)CC4)c1c23	-109	16	9	29*	-78	-58
O=C(NN1C(=O)C2CC=C(Cl)CC2C1=O)c1ccncc1 (stereo not drawn)	6	-1	1	-2	0	2
COc1ccc(/C=c2\s/c(=C/C(=O)c3ccc(C)cc3)[nH]c2=O)c(OC)c1	-27	27*	-3	21	-2	-2
COc1ccccc1C(=O)OCC(=O)Nc1ccc(OC(F)F)cc1	48*	5	-2	28*	-6	-2
CCC1C(=O)Nc2ccccc2N1C(=O)COc1ccccc1 (stereo not drawn)	-3	-5	-5	10	0	0
Cc1ccc(-c2[nH]c(-c3ccccc3)nc2SCC(=O)NCC2CCCO2)cc1 (stereo not drawn)	6	2	6	-3	-5	8
Cc1ccc(NS(=O)(=O)c2ccc3c(c2)NC(=O)CO3)c(C)c1	1	-3	2	23	5	1
COc1cccc(Nc2ncnc3sc(C)cc23)c1	2	-4	-3	-7	9	4
Cc1ccc(N/N=C(\C#N)C(N)=S)c(C)c1	0	93*	5	4	10	-2
O=C(CSc1nc2ccccc2n1-c1ccccc1)NCC1CCCO1 (stereo not drawn)	4	2	1	28*	2	-1
CN(C(=O)CSc1n[nH]c(N)n1)C1CCCCC1	-5	·	·	0	11	0
O=Cc1cn(CCC(=O)O)nc1-c1cccc(Br)c1	2	5	-2	6	9	2
O=C(NCCc1ccc(Cl)cc1)c1ccc2ccccc2n1	8	3	-1	8	2	25*
O=C1N[C@H](Cc2ccccc2)COC(=O)[C@@H](Cc2ccc(F)cc2)CC/C=C/C[C@H]1CC(=O)N(CCO)Cc1ccccc1	28	·	·	29*	-3	6
CCOC(=O)c1ccc(NC(=S)N2CCCC(C(=O)N3CCCC3)C2)cc1 (stereo not drawn)	1	-5	-2	32*	-1	0
CCc1cc2cccc(C)c2nc1SCC(=O)NC1CCCC1	-10	-6	-2	4	1	5
O=[N+]([O-])c1cc(-c2ccc(/C=N\n3cnnc3)o2)cc([N+](=O)[O-])c1	3	3	14	27*	5	1
Nc1c(C(=O)c2ccc(Cl)cc2)sc2nc3c(cc12)CCC3	4	-4	-2	3	-1	1
COc1ccc(CCNC(=O)C(=O)c2cn(CC(=O)N3CCOCC3)c3ccccc23)cc1	-3	-4	-2	5	2	4
O=C(O)CC/C(=C\c1ccc(N2CCCC2)c([N+](=O)[O-])c1)c1nc2ccccc2s1	17	40*	-2	16	9	103*
Cc1ccc(C(=O)OCC(=O)N2C(C)CCCC2C)s1 (stereo not drawn)	25	5	·	0	-1	2
CCN(CC)CCSc1nnc2c3ccccc3n(Cc3ccccc3)c2n1	-2	5	-3	7	-12	2
CC(C)c1ccc(OCc2ccc(C(=O)N3CCN(c4ccccn4)CC3)cc2)cc1	-5	4	-1	8	-4	-6
O=C(Nc1nc(-c2ccco2)c(-c2ccco2)s1)C1CCC1	5	12	8	28*	4	-4
CC1CN(Cc2ccccn2)CCC1=O (stereo not drawn)	3	2	-5	4	-3	5
